# Test results taken from the supplement of paper PMC12282887.
# ± gives the standard deviation of the averaged measurements.
# Experiments:
# Assay in all cases: promoter activity interaction Z-score (Lux/OD deviation from empty-vector control); higher = stronger promoter induction by the compound
# [1] = tested on: E. coli BW25113 acrABp lux reporter
# In short: (§1)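 Four 1:2 dilutions of each compound were tested in biological duplicates on E. coli BW25113 carrying low-copy luxCDABE promoter reporters, either wild type or deleted for one of three genes. Cultures of 40 µl LB Lennox in 384-well plates were kept at 37°C and read for OD600 and luminescence every 30 min for 12 h. Integration windows were 0–8 h for wild type and 1–9 h for deletion strains, and wells under 10% of the median growth value were discarded. The score is a Z-transformed residual of growth-normalised luminescence relative to a control fit.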
# [2] = tested on: E. coli BW25113 micFp lux reporter
# In short: as §1
# [3] = tested on: E. coli BW25113 ompFp lux reporter
# In short: as §1
# [4] = tested on: E. coli BW25113 robp lux reporter
# In short: as §1
# [5] = tested on: E. coli BW25113 soxSp lux reporter
# In short: as §1
# [6] = tested on: E. coli BW25113 tolCp lux reporter
# In short: as §1
# [7] = 0.073 µg/ml, genetic background: wild type
# [8] = 0.073 µg/ml, genetic background: ΔmarA
# [9] = 0.073 µg/ml, genetic background: Δrob
# [10] = 0.073 µg/ml, genetic background: ΔsoxS
# [11] = 0.15 µg/ml, genetic background: wild type
# [12] = 0.15 µg/ml, genetic background: ΔmarA
# [13] = 0.15 µg/ml, genetic background: Δrob
# [14] = 0.15 µg/ml, genetic background: ΔsoxS
# [15] = 0.29 µg/ml, genetic background: wild type
# [16] = 0.29 µg/ml, genetic background: ΔmarA
# [17] = 0.29 µg/ml, genetic background: Δrob
# [18] = 0.29 µg/ml, genetic background: ΔsoxS
# [19] = 0.58 µg/ml, genetic background: wild type
# [20] = 0.58 µg/ml, genetic background: ΔmarA
# [21] = 0.58 µg/ml, genetic background: Δrob
# [22] = 0.58 µg/ml, genetic background: ΔsoxS
smiles,measurement,setting,value
COc1cc(Cc2cnc(N)nc2N)cc(OC)c1OC [Trimethoprim],promoter activity interaction Z-score,[1]; [7],0.0131 ± 0.34
same,promoter activity interaction Z-score,[1]; [8],-0.307 ± 0.0077
same,promoter activity interaction Z-score,[1]; [9],-0.0611 ± 0.045
same,promoter activity interaction Z-score,[1]; [10],-0.429 ± 0.0073
same,promoter activity interaction Z-score,[1]; [11],0.297 ± 0.54
same,promoter activity interaction Z-score,[1]; [12],1.43 ± 0.76
same,promoter activity interaction Z-score,[1]; [13],0.162 ± 0.041
same,promoter activity interaction Z-score,[1]; [14],-0.000323 ± 0.14
same,promoter activity interaction Z-score,[1]; [15],0.6 ± 0.73
same,promoter activity interaction Z-score,[1]; [16],-0.763 ± 0.81
same,promoter activity interaction Z-score,[1]; [17],0.526 ± 0.19
same,promoter activity interaction Z-score,[1]; [18],0.701 ± 0.81
same,promoter activity interaction Z-score,[1]; [19],0.577 ± 0.46
same,promoter activity interaction Z-score,[1]; [20],-0.476 ± 0.038
same,promoter activity interaction Z-score,[1]; [21],1.39 ± 0.35
same,promoter activity interaction Z-score,[1]; [22],0.448 ± 0.78
same,promoter activity interaction Z-score,[2]; [7],0.711 ± 0.12
same,promoter activity interaction Z-score,[2]; [8],0.728 ± 0.027
same,promoter activity interaction Z-score,[2]; [9],0.665 ± 0.28
same,promoter activity interaction Z-score,[2]; [10],0.533 ± 0.23
same,promoter activity interaction Z-score,[2]; [11],1.86 ± 0.14
same,promoter activity interaction Z-score,[2]; [12],1.1 ± 0.14
same,promoter activity interaction Z-score,[2]; [13],1.29 ± 0.44
same,promoter activity interaction Z-score,[2]; [14],0.842 ± 0.36
same,promoter activity interaction Z-score,[2]; [15],2.75 ± 0.96
same,promoter activity interaction Z-score,[2]; [16],1.9 ± 0.074
same,promoter activity interaction Z-score,[2]; [17],2.28 ± 0.79
same,promoter activity interaction Z-score,[2]; [18],1.33 ± 0.41
same,promoter activity interaction Z-score,[2]; [19],0.997 ± 0.95
same,promoter activity interaction Z-score,[2]; [20],0.388 ± 0.61
same,promoter activity interaction Z-score,[2]; [21],1.15 ± 0.38
same,promoter activity interaction Z-score,[2]; [22],0.825 ± 0.16
same,promoter activity interaction Z-score,[3]; [7],-0.322 ± 0.3
same,promoter activity interaction Z-score,[3]; [8],-1.17 ± 0.5
same,promoter activity interaction Z-score,[3]; [9],-0.297 ± 0.54
same,promoter activity interaction Z-score,[3]; [10],-0.129 ± 0.65
same,promoter activity interaction Z-score,[3]; [11],0.109 ± 0.39
same,promoter activity interaction Z-score,[3]; [12],-0.477 ± 0.78
same,promoter activity interaction Z-score,[3]; [13],0.244 ± 0.7
same,promoter activity interaction Z-score,[3]; [14],0.51 ± 0.81
same,promoter activity interaction Z-score,[3]; [15],0.0831 ± 0.67
same,promoter activity interaction Z-score,[3]; [16],-1.9 ± 0.61
same,promoter activity interaction Z-score,[3]; [17],-0.0302 ± 1
same,promoter activity interaction Z-score,[3]; [18],0.395 ± 1.3
same,promoter activity interaction Z-score,[3]; [19],-0.896 ± 0.32
same,promoter activity interaction Z-score,[3]; [20],-0.897 ± 0.46
same,promoter activity interaction Z-score,[3]; [21],0.0886 ± 0.83
same,promoter activity interaction Z-score,[3]; [22],-1.15 ± 0.39
same,promoter activity interaction Z-score,[4]; [7],0.791 ± 0.3
same,promoter activity interaction Z-score,[4]; [8],0.875 ± 0.23
same,promoter activity interaction Z-score,[4]; [9],2.11 ± 0.058
same,promoter activity interaction Z-score,[4]; [10],0.238 ± 1.1
same,promoter activity interaction Z-score,[4]; [11],3.64 ± 0.82
same,promoter activity interaction Z-score,[4]; [12],3.37 ± 0.44
same,promoter activity interaction Z-score,[4]; [13],4.81 ± 0.7
same,promoter activity interaction Z-score,[4]; [14],2.16 ± 0.27
same,promoter activity interaction Z-score,[4]; [15],7.43 ± 2.3
same,promoter activity interaction Z-score,[4]; [16],5.16 ± 0.16
same,promoter activity interaction Z-score,[4]; [17],8.88 ± 0.31
same,promoter activity interaction Z-score,[4]; [18],5.55 ± 0.44
same,promoter activity interaction Z-score,[4]; [19],3.89 ± 0.063
same,promoter activity interaction Z-score,[4]; [20],4.6 ± 5.3
same,promoter activity interaction Z-score,[4]; [21],3.21 ± 0.23
same,promoter activity interaction Z-score,[4]; [22],2.01 ± 1.6
same,promoter activity interaction Z-score,[5]; [7],-0.0844 ± 0.22
same,promoter activity interaction Z-score,[5]; [8],0.118 ± 0.2
same,promoter activity interaction Z-score,[5]; [9],0.163 ± 0.18
same,promoter activity interaction Z-score,[5]; [10],-0.116 ± 0.24
same,promoter activity interaction Z-score,[5]; [11],0.261 ± 0.11
same,promoter activity interaction Z-score,[5]; [12],0.204 ± 0.1
same,promoter activity interaction Z-score,[5]; [13],0.486 ± 0.39
same,promoter activity interaction Z-score,[5]; [14],0.169 ± 0.29
same,promoter activity interaction Z-score,[5]; [15],0.521 ± 0.032
same,promoter activity interaction Z-score,[5]; [16],0.796 ± 0.022
same,promoter activity interaction Z-score,[5]; [17],0.986 ± 0.72
same,promoter activity interaction Z-score,[5]; [18],0.663 ± 0.23
same,promoter activity interaction Z-score,[5]; [19],1.34 ± 0.14
same,promoter activity interaction Z-score,[5]; [20],2.96 ± 0.38
same,promoter activity interaction Z-score,[5]; [21],2.69 ± 1.1
same,promoter activity interaction Z-score,[5]; [22],-0.0409 ± 0.74
same,promoter activity interaction Z-score,[6]; [7],0.67 ± 0.48
same,promoter activity interaction Z-score,[6]; [8],-0.632 ± 0.36
same,promoter activity interaction Z-score,[6]; [9],-0.116 ± 0.95
same,promoter activity interaction Z-score,[6]; [10],-0.559 ± 0.21
same,promoter activity interaction Z-score,[6]; [11],0.553 ± 0.46
same,promoter activity interaction Z-score,[6]; [12],-0.336 ± 0.28
same,promoter activity interaction Z-score,[6]; [13],0.749 ± 0.87
same,promoter activity interaction Z-score,[6]; [14],2.3 ± 2.1
same,promoter activity interaction Z-score,[6]; [15],1.84 ± 0.19
same,promoter activity interaction Z-score,[6]; [16],2.71 ± 0.84
same,promoter activity interaction Z-score,[6]; [17],1.92 ± 0.38
same,promoter activity interaction Z-score,[6]; [18],2.4 ± 1.6
same,promoter activity interaction Z-score,[6]; [19],1.85 ± 0.094
same,promoter activity interaction Z-score,[6]; [20],0.798 ± 2
same,promoter activity interaction Z-score,[6]; [21],1.4 ± 0.83
same,promoter activity interaction Z-score,[6]; [22],0.494 ± 0.71
